Of roughly 8,800 targets only a part is listed; those with a hit were picked by preference. About 0.5% of all pairs of compound and target were hits.
Legend:
Test in all cases: log2 fold change, soluble protein after heating vs DMSO (PISA); higher = thermal stabilisation; K562 lysate, 10 uM; active = over 0.2 and 3.5 SD of the protein, either way, in both replicates (recomputed)
nilotinib = compound: Cc1cn(-c2cc(NC(=O)c3ccc(C)c(Nc4nccc(-c5cccnc5)n4)c3)cc(C(F)(F)F)c2)cn1 [nilotinib]
Procedure, shortened: (§1)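 Following dounce homogenisation of K562 pellets in PBS pH 7.4 with 1 mM MgCl2, crude extract at 1 mg/mL protein was incubated for 30 min with 10 μM compound. Aliquots were then heated for 3 min over 48°C-58°C and pooled, NP-40 was added to 0.5% at 4°C, and soluble protein was recovered as the supernatant at 21,000xg for 90 min. Channel-sum-equalised TMTpro 16plex LC-MS/MS quantified this protein. Each value, from duplicates, is a log-two fold change in thermal stability relative to solvent controls.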

[1] = compound: Cc1nc(Nc2n[nH]c3c2CN(C(=O)N[C@H](CN(C)C)c2ccccc2)C3(C)C)c2sccc2n1
Procedure, shortened: as §1

dasatinib = compound: Cc1nc(Nc2ncc(C(=O)Nc3c(C)cccc3Cl)s2)cc(N2CCN(CCO)CC2)n1 [dasatinib]
Procedure, shortened: as §1

[2] = compound: Cc1ncc(-c2ccnc(Nc3ccc(S(C)(=O)=O)cc3)n2)n1C(C)C
Procedure, shortened: as §1

[3] = compound: Cn1cc(-c2ccc3c(c2)CCN3C(=O)Cc2cccc(C(F)(F)F)c2)c2c(N)ncnc21
Procedure, shortened: as §1

quisinostat = compound: Cn1cc(CNCC2CCN(c3ncc(C(=O)NO)cn3)CC2)c2ccccc21 [quisinostat]
Procedure, shortened: as §1

tipifarnib = compound: Cn1cncc1[C@@](N)(c1ccc(Cl)cc1)c1ccc2c(c1)c(-c1cccc(Cl)c1)cc(=O)n2C [tipifarnib]
Procedure, shortened: as §1

[4] = compound: NC(=O)Nc1cc(-c2cccc(F)c2)sc1C(=O)N[C@H]1CCCNC1
Procedure, shortened: as §1

[5] = compound: NC(=O)c1cnc(N[C@@H]2CCCC[C@@H]2N)nc1Nc1cccc(-n2nccn2)c1
Procedure, shortened: as §1

[6] = compound: NC1(c2ccc(-c3nc4ccn5c(=O)[nH]nc5c4cc3-c3ccccc3)cc2)CCC1
Procedure, shortened: as §1

Measured: log2 fold change

FNBP1L (UniProt Q5T0N5)
inactive: nilotinib -0.076 | [1] 0.03 | dasatinib -0.131 | [2] 0.007 | [3] -0.051 | quisinostat -0.068 | tipifarnib -0.016 | [4] 0.018 | [5] -0.004 | [6] 0.025

FXR2 (UniProt P51116)
Chain of UniProt P51116 (P51116 whole entry, looked up): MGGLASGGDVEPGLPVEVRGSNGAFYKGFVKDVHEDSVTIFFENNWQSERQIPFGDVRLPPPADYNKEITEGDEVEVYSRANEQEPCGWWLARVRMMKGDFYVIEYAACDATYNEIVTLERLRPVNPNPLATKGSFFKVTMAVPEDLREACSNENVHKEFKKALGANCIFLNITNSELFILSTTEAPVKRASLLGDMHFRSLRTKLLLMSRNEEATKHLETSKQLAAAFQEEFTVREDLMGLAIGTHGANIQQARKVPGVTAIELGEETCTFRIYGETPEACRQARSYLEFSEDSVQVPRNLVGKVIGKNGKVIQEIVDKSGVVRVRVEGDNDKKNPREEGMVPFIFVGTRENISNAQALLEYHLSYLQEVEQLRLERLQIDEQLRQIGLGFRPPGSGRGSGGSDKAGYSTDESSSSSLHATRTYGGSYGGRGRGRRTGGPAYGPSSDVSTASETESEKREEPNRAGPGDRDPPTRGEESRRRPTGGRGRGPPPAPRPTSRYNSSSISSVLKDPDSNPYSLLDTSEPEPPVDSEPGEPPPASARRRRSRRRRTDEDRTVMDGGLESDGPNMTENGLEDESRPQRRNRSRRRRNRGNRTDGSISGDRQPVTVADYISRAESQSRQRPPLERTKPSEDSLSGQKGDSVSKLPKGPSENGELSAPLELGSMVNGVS
inactive: nilotinib -0.066 | [1] 0.032 | dasatinib -0.027 | [2] 0.003 | [3] 0.074 | quisinostat 0.025 | tipifarnib 0.015 | [4] -0.034 | [5] -0.012 | [6] -0.003

FAM76B (UniProt Q5HYJ3)
inactive: nilotinib -0.044 | [1] 0.019 | dasatinib 0.093 | [2] -0.004 | [3] 0.005 | quisinostat -0.028 | tipifarnib -0.019 | [4] -0.032 | [5] -0.026 | [6] -0.07

EXOC2 (UniProt Q96KP1)
Chain of UniProt Q96KP1 (Q96KP1 whole entry, looked up): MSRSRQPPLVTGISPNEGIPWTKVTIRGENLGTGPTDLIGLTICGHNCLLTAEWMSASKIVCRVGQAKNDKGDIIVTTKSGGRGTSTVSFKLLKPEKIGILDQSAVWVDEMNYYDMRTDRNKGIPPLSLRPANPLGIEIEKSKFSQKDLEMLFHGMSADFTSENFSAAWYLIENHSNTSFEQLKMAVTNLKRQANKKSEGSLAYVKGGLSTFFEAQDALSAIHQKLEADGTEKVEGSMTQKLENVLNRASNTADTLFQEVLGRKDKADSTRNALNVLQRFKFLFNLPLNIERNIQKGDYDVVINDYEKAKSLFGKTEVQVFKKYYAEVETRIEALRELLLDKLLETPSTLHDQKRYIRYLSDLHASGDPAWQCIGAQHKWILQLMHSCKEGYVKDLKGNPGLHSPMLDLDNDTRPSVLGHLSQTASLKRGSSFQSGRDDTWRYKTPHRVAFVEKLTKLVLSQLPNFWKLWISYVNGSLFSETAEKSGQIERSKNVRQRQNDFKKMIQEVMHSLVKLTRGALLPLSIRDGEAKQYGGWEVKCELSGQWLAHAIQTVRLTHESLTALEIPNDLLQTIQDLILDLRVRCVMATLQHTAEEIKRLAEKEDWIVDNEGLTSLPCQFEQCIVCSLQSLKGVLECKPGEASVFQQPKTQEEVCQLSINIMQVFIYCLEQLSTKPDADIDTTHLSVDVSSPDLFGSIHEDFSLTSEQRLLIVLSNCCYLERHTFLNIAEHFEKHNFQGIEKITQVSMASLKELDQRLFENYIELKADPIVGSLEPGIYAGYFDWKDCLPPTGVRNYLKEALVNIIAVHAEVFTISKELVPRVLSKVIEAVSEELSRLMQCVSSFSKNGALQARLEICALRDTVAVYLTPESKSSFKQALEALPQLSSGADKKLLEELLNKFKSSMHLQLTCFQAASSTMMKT
inactive: nilotinib 0.009 | [1] 0.018 | dasatinib -0.041 | [2] -0.009 | [3] 0.022 | quisinostat -0.088 | tipifarnib -0.022 | [4] 0.062 | [5] -0.003 | [6] -0.029

FAM83D (UniProt Q9H4H8)
Chain of UniProt Q9H4H8 (Q9H4H8 whole entry, looked up): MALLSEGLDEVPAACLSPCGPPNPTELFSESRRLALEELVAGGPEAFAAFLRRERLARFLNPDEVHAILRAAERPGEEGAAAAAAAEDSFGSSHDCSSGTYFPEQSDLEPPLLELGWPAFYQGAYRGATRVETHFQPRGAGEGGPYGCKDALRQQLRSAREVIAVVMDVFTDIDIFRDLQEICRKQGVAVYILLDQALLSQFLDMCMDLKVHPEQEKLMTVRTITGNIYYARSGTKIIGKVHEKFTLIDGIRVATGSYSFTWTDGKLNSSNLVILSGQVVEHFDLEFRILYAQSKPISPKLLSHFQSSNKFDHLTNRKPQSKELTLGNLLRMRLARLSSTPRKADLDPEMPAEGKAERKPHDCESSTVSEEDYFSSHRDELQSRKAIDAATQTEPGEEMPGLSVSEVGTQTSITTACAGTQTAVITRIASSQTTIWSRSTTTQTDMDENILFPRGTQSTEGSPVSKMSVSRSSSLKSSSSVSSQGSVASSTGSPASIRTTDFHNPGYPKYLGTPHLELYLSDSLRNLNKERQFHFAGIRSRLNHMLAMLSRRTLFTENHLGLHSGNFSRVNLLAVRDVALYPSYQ
inactive: nilotinib -0.042 | [1] 0.004 | dasatinib -0.026 | [2] 0.008 | [3] -0.033 | quisinostat -0.061 | tipifarnib -0.02 | [4] -0.019 | [5] 0.05 | [6] 0.01

FTSJ3 (UniProt Q8IY81)
Chain of UniProt Q8IY81 (Q8IY81 whole entry, looked up): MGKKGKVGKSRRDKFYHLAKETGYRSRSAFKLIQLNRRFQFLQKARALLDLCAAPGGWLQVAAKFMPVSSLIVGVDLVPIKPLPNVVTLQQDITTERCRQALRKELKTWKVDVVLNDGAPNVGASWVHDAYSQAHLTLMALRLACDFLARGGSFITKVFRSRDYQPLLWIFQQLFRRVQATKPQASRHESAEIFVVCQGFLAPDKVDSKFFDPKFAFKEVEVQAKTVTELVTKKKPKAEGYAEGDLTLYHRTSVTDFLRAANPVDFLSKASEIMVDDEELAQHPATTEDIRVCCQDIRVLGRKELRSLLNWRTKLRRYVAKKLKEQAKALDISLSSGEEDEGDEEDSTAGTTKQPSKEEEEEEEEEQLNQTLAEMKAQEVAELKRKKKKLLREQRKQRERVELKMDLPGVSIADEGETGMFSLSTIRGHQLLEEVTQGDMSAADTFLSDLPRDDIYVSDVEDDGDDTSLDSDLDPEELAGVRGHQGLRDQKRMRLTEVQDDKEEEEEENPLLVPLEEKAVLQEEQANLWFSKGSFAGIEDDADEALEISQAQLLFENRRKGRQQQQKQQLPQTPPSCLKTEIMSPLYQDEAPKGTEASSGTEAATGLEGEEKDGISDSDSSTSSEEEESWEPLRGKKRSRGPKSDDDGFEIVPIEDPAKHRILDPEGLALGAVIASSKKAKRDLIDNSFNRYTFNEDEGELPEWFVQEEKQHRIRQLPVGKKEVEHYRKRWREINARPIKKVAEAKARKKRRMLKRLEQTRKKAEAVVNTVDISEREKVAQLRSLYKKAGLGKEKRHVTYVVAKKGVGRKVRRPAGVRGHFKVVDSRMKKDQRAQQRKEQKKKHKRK
inactive: nilotinib 0.001 | [1] -0.025 | dasatinib 0.021 | [2] 0.016 | [3] -0.001 | quisinostat 0.066 | tipifarnib -0.046 | [4] 0.047 | [5] 0.033 | [6] -0.015

ELAVL4 (UniProt P26378)
Chain of UniProt P26378 (P26378 whole entry, looked up): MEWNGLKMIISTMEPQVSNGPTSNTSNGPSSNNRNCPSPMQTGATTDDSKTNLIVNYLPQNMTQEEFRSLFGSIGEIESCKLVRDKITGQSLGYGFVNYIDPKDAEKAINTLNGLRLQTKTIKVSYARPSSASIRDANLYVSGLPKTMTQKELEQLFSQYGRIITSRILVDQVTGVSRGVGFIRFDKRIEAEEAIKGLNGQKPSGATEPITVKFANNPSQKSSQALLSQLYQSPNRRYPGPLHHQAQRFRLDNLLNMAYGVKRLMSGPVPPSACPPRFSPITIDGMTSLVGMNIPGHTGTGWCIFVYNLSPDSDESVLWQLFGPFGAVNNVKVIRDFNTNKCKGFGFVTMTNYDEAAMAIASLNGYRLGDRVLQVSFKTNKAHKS
inactive: nilotinib -0.07 | [1] -0.062 | dasatinib 0.006 | [2] 0.092 | [3] 0.039 | quisinostat -0.07 | tipifarnib -0.06 | [4] 0.07 | [5] 0.01 | [6] 0.024

EXTL2 (UniProt Q9UBQ6)
Chain of UniProt Q9UBQ6 (Q9UBQ6 whole entry, looked up): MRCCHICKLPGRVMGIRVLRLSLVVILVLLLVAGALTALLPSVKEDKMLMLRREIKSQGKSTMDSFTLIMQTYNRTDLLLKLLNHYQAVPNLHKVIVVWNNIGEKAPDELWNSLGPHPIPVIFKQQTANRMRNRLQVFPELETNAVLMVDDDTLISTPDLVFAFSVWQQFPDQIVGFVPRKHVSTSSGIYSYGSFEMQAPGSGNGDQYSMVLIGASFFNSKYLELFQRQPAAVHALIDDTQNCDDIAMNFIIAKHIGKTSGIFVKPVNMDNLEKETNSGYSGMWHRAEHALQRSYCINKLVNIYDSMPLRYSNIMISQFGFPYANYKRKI
inactive: nilotinib 0.07 | [1] -0.085 | dasatinib 0.127 | [2] 0.081 | [3] 0.13 | quisinostat -0.146 | tipifarnib 0.017 | [4] 0.035 | [5] -0.068 | [6] 0.003

FMNL1 isoform 3 (UniProt O95466)
inactive: nilotinib -0.174 | [1] -0.043 | dasatinib -0.13 | [2] -0.135 | [3] 0.009 | quisinostat -0.047 | tipifarnib -0.038 | [4] -0.051 | [5] 0.012 | [6] -0.042

FANCI (UniProt Q9NVI1)
Chain of UniProt Q9NVI1 (Q9NVI1 whole entry, looked up): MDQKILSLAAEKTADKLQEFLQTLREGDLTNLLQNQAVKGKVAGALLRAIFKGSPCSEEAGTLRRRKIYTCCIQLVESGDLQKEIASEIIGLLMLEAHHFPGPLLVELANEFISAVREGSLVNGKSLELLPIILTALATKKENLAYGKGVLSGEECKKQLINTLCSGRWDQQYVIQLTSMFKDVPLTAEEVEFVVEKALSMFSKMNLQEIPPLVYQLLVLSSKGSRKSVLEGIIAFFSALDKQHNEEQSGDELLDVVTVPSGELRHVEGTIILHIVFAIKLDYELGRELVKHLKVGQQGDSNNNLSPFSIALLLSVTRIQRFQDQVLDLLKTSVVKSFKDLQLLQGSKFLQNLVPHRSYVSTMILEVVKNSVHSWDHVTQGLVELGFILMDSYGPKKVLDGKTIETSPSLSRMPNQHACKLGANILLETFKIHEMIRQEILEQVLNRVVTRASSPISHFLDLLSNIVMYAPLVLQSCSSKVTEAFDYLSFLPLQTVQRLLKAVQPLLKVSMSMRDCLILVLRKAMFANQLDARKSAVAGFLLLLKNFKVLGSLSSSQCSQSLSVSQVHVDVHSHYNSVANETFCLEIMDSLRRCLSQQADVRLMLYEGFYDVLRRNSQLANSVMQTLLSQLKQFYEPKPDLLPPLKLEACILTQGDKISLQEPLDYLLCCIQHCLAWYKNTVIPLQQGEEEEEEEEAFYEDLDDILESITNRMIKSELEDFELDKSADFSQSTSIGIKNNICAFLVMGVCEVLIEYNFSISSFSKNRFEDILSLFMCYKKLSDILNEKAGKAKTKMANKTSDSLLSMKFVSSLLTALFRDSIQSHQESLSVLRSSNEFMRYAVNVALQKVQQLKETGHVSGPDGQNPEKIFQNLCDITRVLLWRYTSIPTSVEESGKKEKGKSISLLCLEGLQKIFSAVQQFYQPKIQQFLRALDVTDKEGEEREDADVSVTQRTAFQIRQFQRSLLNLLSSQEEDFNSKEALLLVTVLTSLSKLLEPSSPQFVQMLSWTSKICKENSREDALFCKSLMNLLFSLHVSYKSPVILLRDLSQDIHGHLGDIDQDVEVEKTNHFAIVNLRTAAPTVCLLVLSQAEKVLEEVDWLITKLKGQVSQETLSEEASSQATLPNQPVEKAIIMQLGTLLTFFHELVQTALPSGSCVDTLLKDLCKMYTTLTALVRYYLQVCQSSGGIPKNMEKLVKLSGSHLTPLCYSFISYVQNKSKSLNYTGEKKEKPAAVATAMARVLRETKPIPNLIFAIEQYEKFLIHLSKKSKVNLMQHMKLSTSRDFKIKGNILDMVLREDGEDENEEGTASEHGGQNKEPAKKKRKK
inactive: nilotinib -0.022 | [1] -0.011 | dasatinib -0.069 | [2] 0.028 | [3] 0.049 | quisinostat -0.065 | tipifarnib 0.01 | [4] 0.061 | [5] 0.027 | [6] -0.027

EP400 isoform 5 (UniProt Q96L91)
inactive: nilotinib -0.05 | [1] -0.04 | dasatinib 0.001 | [2] -0.025 | [3] -0.005 | quisinostat -0.014 | tipifarnib 0.04 | [4] 0.012 | [5] 0.019 | [6] -0.003

EXOC4 (UniProt Q96A65)
inactive: nilotinib 0.015 | [1] -0.012 | dasatinib -0.083 | [2] 0.015 | [3] 0.072 | quisinostat -0.009 | tipifarnib -0.036 | [4] 0.053 | [5] 0.013 | [6] -0.068

FCHO1 (UniProt O14526)
inactive: nilotinib 0.007 | [1] -0.02 | dasatinib -0.022 | [2] 0.035 | [3] 0.02 | quisinostat 0.013 | tipifarnib -0.025 | [4] 0.063 | [5] 0.006 | [6] 0.007

Reference: the supplement of paper PMC10849652
